Holding throughout (experiment): NCI-60 one-dose screen, 48 h (100 = growth as untreated, 0 = no growth, -100 = all killed)
One assay relates to SR leukemia. The note with it: 10 µM unless noted.
A further assay has as its system RPMI-8226 leukemia. The note with it: 10 µM unless noted.
Another assay relates to OVCAR-8 ovarian. The note with it: 10 µM unless noted.
For the next assay, the system named is OVCAR-5 ovarian. The note with it: 10 µM unless noted.
For a further assay, the system named is SK-OV-3 ovarian. The note with it: 10 µM unless noted.
A further assay relates to IGROV1 ovarian. Conditions: 10 µM unless noted.
The subject of the next assay is OVCAR-3 ovarian. Conditions: 10 µM unless noted.
Another assay relates to HS 578T breast. The note with it: 10 µM.
The test system of another assay is NCI/ADR-RES ovarian. Conditions: 10 µM unless noted.
A further assay relates to T-47D breast. Conditions: 10 µM unless noted.
Another assay relates to BT-549 breast. The note with it: 10 µM unless noted.
Another assay deals with MDA-MB-435 melanoma. Conditions: 10 µM unless noted.
A further assay relates to SW-620 colon. The note with it: 10 µM unless noted.
Another assay relates to MCF7 breast. Conditions: 10 µM unless noted.
For another assay, the system named is HCT-116 colon. The note with it: 10 µM unless noted.
The test system of the next assay is HCC-2998 colon. The note with it: 10 µM unless noted.
Another assay has as its system KM12 colon. The note with it: 10 µM unless noted.
In the next assay the test system is OVCAR-4 ovarian. Conditions: 10 µM unless noted.

The record followed here is PubChem BioAssay (NCI).

The panel holds about 83,000 compounds, 20% with a hit somewhere; the sample as a whole holds those more often.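 Assay: single dose, 48 h. Readout: percent growth (0 = no net growth; negative = cell death). Active: <10.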 Values without a mark were called inactive. Calls of active or inactive are those of the source.

As to `CSC(=S)N/N=C(\C)c1ccccn1`, the growth was -3.68% (active) with SR leukemia; 12% in the assay with RPMI-8226 leukemia; 14.6% with OVCAR-8 ovarian; 27.1% with OVCAR-5 ovarian; 30.2% with SK-OV-3 ovarian; 19.4% with IGROV1 ovarian. Besides, the growth with OVCAR-3 ovarian is 5.95% (active); with HS 578T breast, 38.1%; in the assay on NCI/ADR-RES ovarian, 12.8%; in the assay on T-47D breast, 21.8%; with BT-549 breast it was 28.8%; in the assay with MDA-MB-435 melanoma it was 35.8%. In addition, the growth in the assay with SW-620 colon is 29.5%; in the assay on MCF7 breast, 7.66% (active); with HCT-116 colon, 9.68% (active); in the assay with HCC-2998 colon, 28%; in the assay with KM12 colon, 19.9%.

With `CCCCOc1ncnc2nc[nH]c12`, the growth is 88.7% in the assay with SR leukemia; 95.4% with RPMI-8226 leukemia; 99.4% in the assay on OVCAR-8 ovarian; 103% with OVCAR-5 ovarian; 102% in the assay with OVCAR-4 ovarian; 107% in the assay with SK-OV-3 ovarian. For the same compound, the growth was 124% with IGROV1 ovarian; 100% in the assay on HS 578T breast; 105% in the assay with NCI/ADR-RES ovarian; 107% in the assay on T-47D breast; 97.6% with BT-549 breast; 111% with MDA-MB-435 melanoma. Also, the growth with SW-620 colon was 108%; in the assay on MCF7 breast, 96.9%; in the assay with HCT-116 colon, 101%; in the assay with HCC-2998 colon, 111%.

As for `Cc1cc(NC(=O)C2c3ccccc3C(=O)N(CC(C)C)C2c2cccs2)no1` (configuration not stated), the growth is 7.23% (active) with SR leukemia; 3.73% (active) in the assay with RPMI-8226 leukemia; 3.68% (active) in the assay with OVCAR-8 ovarian; 31.5% in the assay on OVCAR-5 ovarian; 94.7% in the assay with SK-OV-3 ovarian; 16.2% in the assay with IGROV1 ovarian. For the same compound, the growth with OVCAR-3 ovarian is -53.6% (active); with HS 578T breast it was 67.7%; in the assay with T-47D breast it was 23.9%; in the assay with BT-549 breast, -4.46% (active); in the assay on MDA-MB-435 melanoma, -43.8% (active); in the assay with SW-620 colon, -57% (active). Moreover, the growth in the assay with MCF7 breast was 10.4%; with HCT-116 colon, 0.136% (active); in the assay on HCC-2998 colon, -45.5% (active); with KM12 colon, 86.8%.

Consider `O=C(C=P(c1ccccc1)(c1ccccc1)c1ccccc1)CCl`, for which the growth with SR leukemia is 3.51% (active); with RPMI-8226 leukemia, -19.2% (active); with OVCAR-8 ovarian, -37.1% (active); in the assay on OVCAR-5 ovarian it was 1.7% (active); with SK-OV-3 ovarian it was 24.6%; with IGROV1 ovarian, -69.5% (active). The growth was -85.1% (active) in the assay with OVCAR-3 ovarian; 18.6% in the assay on HS 578T breast; -27% (active) in the assay with NCI/ADR-RES ovarian; -73.8% (active) in the assay with T-47D breast; -11.3% (active) in the assay with BT-549 breast; -98.6% (active) with MDA-MB-435 melanoma. Also, the growth was -50.7% (active) in the assay on SW-620 colon, -16.6% (active) in the assay on MCF7 breast, -70.2% (active) in the assay with HCT-116 colon and 1.36% (active) in the assay on KM12 colon.

Consider `CCOC(C)(c1ccc(Cl)cc1)C1CCNCC1` (configuration not stated), for which the growth with SR leukemia is 88.1%; in the assay with RPMI-8226 leukemia, 114%; with OVCAR-8 ovarian, 100%; in the assay with OVCAR-5 ovarian, 102%; in the assay on SK-OV-3 ovarian, 96.1%; with IGROV1 ovarian, 115%. In addition, the growth is 110% in the assay on OVCAR-3 ovarian; 92.7% in the assay on HS 578T breast; 91.7% in the assay with T-47D breast; 99.5% in the assay on BT-549 breast; 109% with MDA-MB-435 melanoma; 79% in the assay on SW-620 colon. Further, the growth with MCF7 breast was 94.8%; in the assay on HCC-2998 colon, 89.4%; with KM12 colon it was 98.2%.

Take `CCCCCCCCCCCCCCCCS(=O)(=O)Nc1cc(C(=O)NN)cc(C(=O)NN)c1`: the growth in the assay on SR leukemia is 56.9%; in the assay on RPMI-8226 leukemia, 68%; with OVCAR-8 ovarian it was 77.5%; in the assay on OVCAR-4 ovarian it was 48.1%; in the assay with SK-OV-3 ovarian, 69.8%; in the assay with IGROV1 ovarian it was 66.3%. Also, the growth with OVCAR-3 ovarian was 47.2%; with HS 578T breast, 81.2%; in the assay with NCI/ADR-RES ovarian, 102%; in the assay on T-47D breast, 42%; in the assay on BT-549 breast it was 61.5%; in the assay with MDA-MB-435 melanoma, 89.9%. The growth in the assay on SW-620 colon was 96%; in the assay on MCF7 breast, 72.1%; with HCT-116 colon, 71.3%; with HCC-2998 colon it was 48.2%; in the assay with KM12 colon, 73%.

As to `O=c1[nH]c2ccccc2n2cc3cccnc3c12`, the growth in the assay on SR leukemia was 36%; with RPMI-8226 leukemia, 89.3%; in the assay with OVCAR-8 ovarian, 63.4%; in the assay with OVCAR-5 ovarian, 140%; in the assay on SK-OV-3 ovarian it was 82.5%; in the assay on IGROV1 ovarian, 90.2%. Moreover, the growth with OVCAR-3 ovarian is 91.8%; with HS 578T breast it was 88.4%; in the assay on NCI/ADR-RES ovarian, 58.8%; with T-47D breast it was 81%; in the assay on BT-549 breast, 111%; with MDA-MB-435 melanoma, 12.5%. Further, the growth in the assay on SW-620 colon is 31.5%; with MCF7 breast, 32.2%; in the assay with HCT-116 colon, 33%; with KM12 colon it was 52.6%.

With `C=CC[C@]1(O)CC[C@H]2[C@@H]3CCc4cc(O)ccc4[C@H]3CC[C@@]21C`, the growth in the assay on SR leukemia was 38.4%; with RPMI-8226 leukemia, 86.5%; in the assay on OVCAR-8 ovarian, 94.9%; with OVCAR-5 ovarian it was 98.5%; in the assay on SK-OV-3 ovarian, 107%; in the assay on IGROV1 ovarian, 109%. Moreover, the growth was 102% with OVCAR-3 ovarian; 87.5% in the assay on NCI/ADR-RES ovarian; 82.5% in the assay on T-47D breast; 93.6% in the assay with BT-549 breast; 38.9% in the assay on MDA-MB-435 melanoma; 92% in the assay on SW-620 colon. Besides, the growth with MCF7 breast was 116%; with HCT-116 colon, 93%; in the assay with HCC-2998 colon, 99.8%; in the assay with KM12 colon it was 76.8%.

Regarding `COc1ccc(-c2oc(=O)ccc2-c2cc(OC)c(OC)c(OC)c2)cc1F`, the growth was 7.57% (active) in the assay on SR leukemia; 80.8% in the assay on RPMI-8226 leukemia; 79.9% in the assay on OVCAR-8 ovarian; 105% with OVCAR-4 ovarian; 106% with SK-OV-3 ovarian; 80.4% in the assay on IGROV1 ovarian. The growth with OVCAR-3 ovarian was 107%; with HS 578T breast, 86.4%; with NCI/ADR-RES ovarian it was 57.9%; with T-47D breast, 104%; with BT-549 breast, 98.5%; with MDA-MB-435 melanoma, -2.61% (active). The growth was 46.4% in the assay on SW-620 colon; 44% in the assay with MCF7 breast; 60.2% in the assay on HCT-116 colon; 65% in the assay with HCC-2998 colon; 41.6% with KM12 colon.

Turning to `O=C(O)c1ccccc1N=Cc1ccccc1`, the growth with SR leukemia is 95.9%; in the assay on RPMI-8226 leukemia, 101%; in the assay on OVCAR-8 ovarian it was 106%; in the assay on OVCAR-5 ovarian, 108%; in the assay on SK-OV-3 ovarian, 104%; with IGROV1 ovarian it was 101%. The growth is 115% with OVCAR-3 ovarian; 106% in the assay with HS 578T breast; 101% in the assay with T-47D breast; 112% with BT-549 breast; 95.2% with MDA-MB-435 melanoma; 107% in the assay on SW-620 colon. Further, the growth in the assay with MCF7 breast is 109%; in the assay on HCT-116 colon, 101%; in the assay on HCC-2998 colon, 102%; in the assay on KM12 colon, 105%.
